PubChem BioAssay (Tox21)
“And” between values parts separate entries of the source, which are not always exact repeats. Identical values can stand only once. Results filed as inconclusive are left out. A call without a number means that no potency is given here. Some structures have more than one record in an assay (separate samples or runs), and their calls can disagree. The source made the active and inactive calls. Unless noted, the call rests on the fitted dose curve; in most records, active means well fitted curve in the direction sought with a large enough effect in the repeat runs; inconclusive means weak or mixed curves; inactive means no such curve, though single readings can be large; an effect the other way counts as inactive or inconclusive.

Legend:
[1] = qHTS assay to identify small molecule agonists of H2AX - cell viability counter screen (AID 1224847; calls by dose curve; further: nearly all actives have a fitted effect of over 30% in size; further: potency means the concentration at half of the fitted maximal effect)
In short: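 For this counter screen, overnight-attached CHO-K1 cells received test compounds (15 concentrations, 0.76% DMSO final); 3 hr later at 37C, CellTiter-Glo reagent was added and luminescence recorded after 30 min at room temperature.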

[2] = qHTS assay to identify small molecule antagonists of the estrogen related receptor (ERR) signaling pathway from Tox21 library (AID 1224848); further: nearly all actives have a fitted effect of over 50% in size; further: potency means the concentration at half of the fitted maximal effect
In short: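 ERR reporter cell line (from NTP) seeded 2,000 cells/well, rested 6 h at 37 C/5% CO2, then pin-dosed with compounds in DMSO. After 18 h at 37 C, ONE-Glo added; luminescence read after 30 min at room temperature.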

[3] = qHTS assay to identify small molecule agonists of the estrogen related receptor (ERR) signaling pathway from Tox21 library (AID 1224849; calls by dose curve; further: nearly all actives have a fitted effect of over 15% in size); details: ERR reporter cell line, ONE-Glo luciferase, 18 h
In short: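 Screening used an NTP-provided ERR luciferase cell line. Compounds in DMSO were added 6 h after seeding and left 18 h at 37 C before a 30 min ONE-Glo step and luminescence reading.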

[4] = qHTS RealTime-Glo MT Cell Viability Assay in HepG2 cells - 24 hour (AID 1224867); further: nearly all actives have a fitted effect of over 50% in size; further: potency means the concentration at half of the fitted maximal effect
In short: (§1)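 HepG2 cells (600/well) were dispensed with RealTime-Glo reagents, incubated 5 h at 37 °C, then treated with compounds in DMSO for up to 40 h. Nonlytic NanoLuc luminescence reflecting viable cells was read at each stated time point.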

[5] = qHTS RealTime-Glo MT Cell Viability Assay in HEK293 cells - 32 hour (AID 1224868); further: nearly all actives have a fitted effect of over 50% in size; further: potency means the concentration at half of the fitted maximal effect
In short: (§2)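 HEK293 cells seeded with NanoLuc/prosubstrate reagent, rested 5 h at 37 C, then dosed and kept at 37 C up to 40 h. Nonlytic real-time luminescence from viable cells read at 0, 8, 16, 24, 32 and 40 h.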

[6] = A CellTox Green Cytotoxicity Assay to monitor cytotoxicity in HEK293 cells - 0 hour (AID 1224869); further: nearly all actives have a fitted effect of over 50% in size
In short: (§3)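 Fluorescence intensity, read at 0, 8, 16, 24, 32 and 40 h of compound treatment, reflected dye binding to DNA of dead HEK293 cells; compounds (23 nL, DMSO) were added 5 h after plating cells with reagent.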

[7] = qHTS RealTime-Glo MT Cell Viability Assay in HepG2 cells - 40 hour (AID 1224870); further: nearly all actives have a fitted effect of over 50% in size; further: potency means the concentration at half of the fitted maximal effect
In short: (§4)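 HepG2 cells (600/well) mixed with RealTime-Glo MT reagent, settled 5 h at 37 C/5% CO2 before compound addition. Nonlytic NanoLuc luminescence from viable-cell prosubstrate reduction read repeatedly during 40 h treatment at 37 C.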

[8] = qHTS RealTime-Glo MT Cell Viability Assay in HEK293 cells - 16 hour (AID 1224872); further: nearly all actives have a fitted effect of over 50% in size; further: potency means the concentration at half of the fitted maximal effect
In short: as §2

[9] = qHTS RealTime-Glo MT Cell Viability Assay in HepG2 cells - 8 hour (AID 1224873); further: nearly all actives have a fitted effect of over 55% in size; further: potency means the concentration at half of the fitted maximal effect
In short: as §4

[10] = qHTS RealTime-Glo MT Cell Viability Assay in HEK293 cells - 40 hour (AID 1224874); details: RealTime-Glo luminescence; max response: stronger effect = lower value; further: nearly all actives have a fitted effect of over 50% in size; further: potency means the concentration at half of the fitted maximal effect
In short: (§5)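 Viable HEK293 cells reduce a cell-permeant prosubstrate; the product diffuses out and is consumed by NanoLuc in the medium to give light. Compounds went in after a 5 h incubation and plates were read over the treatment course.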

[11] = A CellTox Green Cytotoxicity Assay to monitor cytotoxicity in HepG2 cells - 16 hour (AID 1224876); further: nearly all actives have a fitted effect of over 45% in size; further: potency means the concentration at half of the fitted maximal effect
In short: (§6)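 Using 1536-well format, dye-containing HepG2 suspension was seeded, allowed 5 h at 37 C/5% CO2, dosed by pintool with compounds, positive and negative controls, and imaged for fluorescence across 40 h.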

[12] = A CellTox Green Cytotoxicity Assay to monitor cytotoxicity in HepG2 cells - 40 hour (AID 1224879); further: nearly all actives have a fitted effect of over 40% in size; further: potency means the concentration at half of the fitted maximal effect
In short: as §6

[13] = qHTS RealTime-Glo MT Cell Viability Assay in HEK293 cells - 0 hour (AID 1224880); further: top concentration of the series differs between compounds; nearly all actives have a fitted effect of over 45% in size
In short: as §5

[14] = A CellTox Green Cytotoxicity Assay to monitor cytotoxicity in HEK293 cells - 32 hour (AID 1224881); further: nearly all actives have a fitted effect of over 40% in size; further: potency means the concentration at half of the fitted maximal effect
In short: as §3

[15] = A CellTox Green Cytotoxicity Assay to monitor cytotoxicity in HEK293 cells - 24 hour (AID 1224875); further: nearly all actives have a fitted effect of over 45% in size; further: potency means the concentration at half of the fitted maximal effect
In short: as §3

[16] = qHTS RealTime-Glo MT Cell Viability Assay in HepG2 cells - 32 hour (AID 1224877); further: nearly all actives have a fitted effect of over 55% in size; further: potency means the concentration at half of the fitted maximal effect
In short: as §1

[17] = A CellTox Green Cytotoxicity Assay to monitor cytotoxicity in HepG2 cells - 24 hour (AID 1224878); further: nearly all actives have a fitted effect of over 45% in size; further: potency means the concentration at half of the fitted maximal effect
In short: as §6

[18] = A CellTox Green Cytotoxicity Assay to monitor cytotoxicity in HEK293 cells - 40 hour (AID 1224871); further: nearly all actives have a fitted effect of over 45% in size; further: potency means the concentration at half of the fitted maximal effect
In short: as §3

[19] = qHTS assay to identify small molecule agonists of the hypoxia (HIF-1) signaling pathway (AID 1224846; active means well fitted activation curve with a large enough effect in the signal ratio in the repeat runs, not every such curve was filed as active; the % refers to the signal ratio)
In short: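 A low-serum medium (0.5% dialyzed FBS) holding 2,000 HRE-bla ME-180 cells per well is preincubated for 5 hrs, dosed with compounds by pintool, and kept a further 17 hrs at 37C, 5% CO2 before CCF4-AM FRET detection of beta-lactamase.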

[20] = at 92.4 µM (top of the series) unless noted

## Clc1ccc(C(c2ccc(Cl)cc2)C(Cl)(Cl)Cl)cc1
[1]
  Potency: 101 µM (active) and 89.8 µM (active)
[2]
  Potency: 54.9 µM (active) and 61.1 µM (active)
[3]; at 42.5 µM (top of the series)
  activity change, positive = activation: -17.1% (inactive)
[3]; at 92.4 µM (top of the series)
  activity change, positive = activation: -47.6% (inactive) and -41.9% (inactive)
[4]
  Potency: inactive
[5]
  Potency: 39.2 µM (active)
[6]
  Potency: inactive
[7]
  Potency: inactive
[8]
  Potency: 39.2 µM (active)
[9]
  Potency: inactive
[10]
  Potency: 39.2 µM (active)
[11]
  Potency: inactive
[12]
  Potency: inactive and 54.9 µM (active)
[13]
  Potency: inactive
[14]
  Potency: 55.3 µM (active) and inactive

## CCC[CH2][Sn]([CH2]CCC)([CH2]CCC)[O]C(=O)c1ccccc1
[1]
  Potency: 0.713 µM (active)
[2]
  Potency: 0.486 µM (active)
[3]; [20]
  activity change, positive = activation: -78% (inactive)
[4]
  Potency: 0.49 µM (active)
[5]
  Potency: 0.389 µM (active)
[6]
  Potency: inactive
[8]
  Potency: 0.436 µM (active)
[9]
  Potency: 0.776 µM (active)
[10]
  Potency: 0.389 µM (active)
[15]
  Potency: 1.95 µM (active)
[11]
  Potency: 0.692 µM (active)
[16]
  Potency: 0.436 µM (active)
[17]
  Potency: 0.692 µM (active)
[12]
  Potency: 0.549 µM (active)
[14]
  Potency: 977 nM (active)

## O=c1c(C2CC(c3ccc(-c4ccc(Br)cc4)cc3)Cc3ccccc32)c(O)sc2ccccc12 (stereo not given)
[1]
  Potency: inactive
[2]
  Potency: 7.5 µM (active)
[3]; [20]
  activity change, positive = activation: -54.2% [at 42.5 µM] (inactive)
[5]
  Potency: inactive
[6]
  Potency: inactive
[18]
  Potency: inactive
[8]
  Potency: inactive
[10]
  max response: -20.8% (inactive)
[15]
  Potency: inactive
[11]
  Potency: inactive
[17]
  Potency: inactive
[12]
  Potency: inactive
[14]
  Potency: inactive

## Oc1ccc(C(c2ccc(O)cc2)(C(F)(F)F)C(F)(F)F)cc1
[1]
  Potency: 113 µM (active)
[2]
  Potency: 54.2 µM (active) and 61.1 µM (active)
[3]; [20]
  activity change, positive = activation: -65.7% (inactive) and -36.3% (inactive)
[4]
  Potency: inactive
[5]
  Potency: 43.4 µM (active)
[7]
  Potency: inactive
[18]
  Potency: 43.4 µM (active) and inactive
[9]
  Potency: inactive
[11]
  Potency: 54.9 µM (active)
[16]
  Potency: inactive
[12]
  Potency: 54.7 µM (active) and 54.9 µM (active)
[13]
  Potency: inactive
[14]
  Potency: 43.4 µM (active) and inactive

## Cc1cc(C(C)(C)c2cc(C)c(O)c(C)c2)cc(C)c1O
[1]
  Potency: 109 µM (active)
[2]
  Potency: 26.4 µM (active)
[3]; [20]
  activity change, positive = activation: -83.8% (inactive)
[5]
  Potency: 18.9 µM (active)
[6]
  Potency: inactive
[7]
  Potency: inactive
[8]
  Potency: 23.7 µM (active)
[10]
  Potency: 18.9 µM (active)
[15]
  Potency: inactive
[13]
  Potency: inactive
[14]
  Potency: inactive

## CCCCCCCCCCCCCCCCCCn1cc[n+](C)c1
[1]
  Potency: 22.4 µM (active)
[2]
  Potency: 5.42 µM (active)
[3]; [20]
  activity change, positive = activation: -74.3% (inactive)
[4]
  Potency: 34.5 µM (active)
[5]
  Potency: 7.72 µM (active)
[6]
  Potency: inactive
[7]
  Potency: 21.7 µM (active)
[18]
  Potency: 19.4 µM (active)
[8]
  Potency: 24.4 µM (active)
[9]
  Potency: inactive
[15]
  Potency: 21.7 µM (active)
[11]
  Potency: 38.7 µM (active)
[16]
  Potency: 24.4 µM (active)
[17]
  Potency: 24.4 µM (active)
[12]
  Potency: 19.4 µM (active)
[14]
  Potency: 19400 nM (active)

## CC(C)(c1ccc(O)c(-c2ccccc2)c1)c1ccc(O)c(-c2ccccc2)c1
[1]
  Potency: 25.3 µM (active)
[2]
  Potency: 24.3 µM (active)
[3]; [20]
  activity change, positive = activation: -69.8% (inactive)
[4]
  Potency: 49 µM (active)
[5]
  Potency: 21.9 µM (active)
[6]
  Potency: inactive
[8]
  Potency: 21.9 µM (active)
[9]
  Potency: 49 µM (active)
[10]
  Potency: 19.5 µM (active)
[12]
  Potency: 49 µM (active)
[13]
  Potency: inactive

## c1cc[c]([Sb]([c]2ccccc2)[c]2ccccc2)cc1
[19]
  outcome: inactive
[4]
  Potency: inactive
[5]
  Potency: 54.9 µM (active)
[6]
  Potency: inactive
[7]
  Potency: inactive
[18]
  Potency: inactive
[9]
  Potency: inactive
[10]
  Potency: 54.9 µM (active)
[15]
  Potency: inactive
[11]
  Potency: inactive
[16]
  Potency: inactive
[12]
  Potency: inactive
[13]
  Potency: inactive
[14]
  Potency: inactive

## COc1cccc2c1C(=O)c1c(O)c3c(c(O)c1C2=O)C[C@@](O)(C(=O)CO)CC3OC1CC(N2CCOC(OC)C2)C(O)C(C)O1 (stereo not given in full)
[1]
  Potency: inactive
[2]
  Potency: inactive
[3]; [20]
  activity change, positive = activation: -10.4% [at 42.5 µM] (inactive)
[4]
  Potency: 1.9 µM (active)
[5]
  Potency: 0.0301 µM (active)
[6]
  Potency: inactive
[7]
  Potency: 0.0338 µM (active)
[18]
  Potency: inactive
[15]
  Potency: inactive
[11]
  Potency: 23.9 µM (active)
[16]
  Potency: 0.0425 µM (active)
[12]
  Potency: 0.0425 µM (active)
[13]
  Potency: inactive
[14]
  Potency: inactive

## Clc1ccc(C(c2ccccc2Cl)C(Cl)(Cl)Cl)cc1 (stereo not given)
[1]
  Potency: 101 µM (active) and 66.2 µM (active)
[2]
  Potency: 61.5 µM (active) and 40.2 µM (active)
[3]; at 42.5 µM (top of the series)
  activity change, positive = activation: -15.1% (inactive)
[3]; at 92.4 µM (top of the series)
  activity change, positive = activation: -41.5% (inactive)
[4]
  Potency: inactive
[5]
  Potency: 49.3 µM (active) and inactive
[6]
  Potency: inactive
[7]
  Potency: inactive
[18]
  Potency: 43.9 µM (active) and inactive
[8]
  Potency: 49.3 µM (active) and inactive
[9]
  Potency: inactive
[10]
  Potency: 49.3 µM (active)
  max response: -21.7% (inactive)
[15]
  Potency: inactive
[11]
  Potency: inactive
[16]
  Potency: inactive
[17]
  Potency: inactive
[12]
  Potency: inactive
[13]
  Potency: inactive
[14]
  Potency: 55.3 µM (active) and inactive

## CN(C)c1ccc(N=Nc2ccccc2)cc1
[19]
  outcome: inactive
[4]
  Potency: inactive
[6]
  Potency: inactive
[7]
  Potency: inactive
[11]
  Potency: inactive
[17]
  Potency: inactive
[12]
  Potency: inactive
[13]
  Potency: inactive

## c1ccc(Nc2ccc3ccccc3c2)cc1
[1]
  Potency: 100 µM (active) and 80 µM (active)
[2]
  Potency: inactive
[3]; [20]
  activity change, positive = activation: 53.3% (active) and 56% (active)
[4]
  Potency: inactive
[6]
  Potency: inactive
[7]
  Potency: inactive
[18]
  Potency: inactive
[15]
  Potency: inactive
[11]
  Potency: inactive
[16]
  Potency: inactive
[12]
  Potency: 48.7 µM (active)
[13]
  Potency: inactive
[14]
  Potency: inactive

## C[C@]12CC[C@H](O)C[C@H]1CC[C@@H]1[C@@H]2C[C@@H](O)[C@]2(C)[C@@H](C3=CC(=O)OC3)CC[C@]12O
[1]
  Potency: inactive
[2]
  Potency: 3.06 µM (active)
[3]; [20]
  activity change, positive = activation: -63.4% (active)
[4]
  Potency: inactive
[5]
  Potency: 0.692 µM (active)
[6]
  Potency: inactive
[7]
  Potency: inactive
[18]
  Potency: inactive
[9]
  Potency: inactive
[10]
  Potency: 0.776 µM (active)
[15]
  Potency: inactive
[11]
  Potency: inactive
[16]
  Potency: inactive
[17]
  Potency: inactive
[12]
  Potency: inactive
[13]
  Potency: inactive
[14]
  Potency: inactive
